Laboratory results: PubChem BioAssay (NCI)
About 83,000 compounds went through this panel and 20% of them were active in at least one assay; those are over-represented in the sample as a whole.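 The test compound was applied at a single concentration to cells in 96-well plates for 48 hours, and percent growth was recorded.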 The source made the active and inactive calls.

System: HT29 colon
Assay: NCI-60 one-dose screen, 48 h (100 = growth as untreated, 0 = no growth, -100 = all killed)
Conditions: 10 µM unless noted
Experimental: Growth inhibition of the HT29 human tumor cell line is measured as a screen for anti-cancer activity. Cells are grown in 96 well plates and exposed to the test compound for 48 hours. Compounds are tested at a single concentration, which is 10^-5 M for most compounds. The reported endpoint is percent growth (GI% or GIPRCNT), where numbers from 0 - 100% represent growth inhibition, and numbers from -100% - 0 represent cell death. For example, a value of 40 represents 60% growth inhibition. A value of 0 means no net growth occurred over the course of the experiment. A value of -40 indicates 40% of cells at the beginning of the experiment died by the end of the experiment. A value of -100 means all cells are dead at the end of the experiment.
NCI-60 Human Tumor Cell Lines Screen was performed using the standard one-dose NCI protocol, which is described in more detail at https://dtp.cancer.gov/discovery_development/nci-60/default.htm.
Compounds with GIPRCNT values below 10 were considered active. Activity score was based on GIPRCNT using the following formula: […]
Score is 0 for GIPRCNT values of 100 or above, 50 for GIPRCNT values of 0, and 100 for GIPRCNT values of -100.

Q: O=C(Cn1c2ccccc2c2ccncc21)N/N=C/c1c[nH]c2ccccc12 was tested. Which growth did it give?
A: 44.2% (inactive)

Q: How did the growth turn out when CCN1CCN(Cc2ccc(NC(=O)Nc3cccc(-n4ccc5c(NC(=O)c6ccccc6)nccc54)c3)cc2C(F)(F)F)CC1 was run?
A: 75.1% (inactive)

Q: For CC(C(=O)O)N1C(N)=NNC1c1ccccc1O (stereo not given), which growth is on record?
A: 99.3% (inactive)

Q: How did the growth turn out when COc1cc2ncnc(Oc3ccc(NC(=O)Nc4ccc(CN5CCOCC5)c(C(F)(F)F)c4)c4ccccc34)c2cc1OC was run?
A: 14.2% (inactive)

Q: Cc1cc(NC(=O)c2cccc(C(F)(F)F)c2)ccc1-n1ccc2c(NC(=O)c3ccccc3)nccc21 was tested. Which growth did it give?
A: 94.5% (inactive)

Q: How did the growth turn out when CC(=S)Nc1ccccc1 was run?
A: 94.3% (inactive)

Q: For COc1ccc(Cl)cc1NC(=O)c1cc2c(n1C)-c1nc(NC(=O)C(C)(C)C)sc1CC2, which growth is on record?
A: 79.2% (inactive)

Q: With O=C(CSc1nnc(-c2ccc(Cl)cc2)o1)Nc1ccc(C(=O)/C=C/c2ccccc2)cc1 as the compound, how does the growth read?
A: 98% (inactive)

Q: For c1ccc2nc(Cn3cc[n+](Cc4ccc5ccccc5n4)c3)ccc2c1, which growth is on record?
A: 41.9% (inactive)

Q: Which growth does the source give for COc1cc(NC(=O)C#Cc2ccccc2)c(OC)cc1Cl here?
A: 29.3% (inactive)

Q: With CO[C@H]1/C=C/C=C/C=C/C[C@H](OC(=O)[C@@H](C)NC(=O)C2CCCCC2)[C@H](C)[C@@H](O)/C(C)=C\CCC2=CC(=O)C=C(NC(=O)C1)C2=O as the compound, how does the growth read?
A: -28.8% (active)

Q: Which growth does the source give for O=C(CNc1cccnc1)Nc1ccc(C(=O)/C=C/c2ccc(Cl)cc2)cc1 here?
A: 90% (inactive)

Q: Which growth does the source give for CC(=O)c1cc2c(c(O)c1C)C(=O)C(=O)c1c(O)cccc1-2 here?
A: -15.5% (active)

Q: Which growth does the source give for O=C1C(SCCO)=C(SCCO)C(=O)N1c1ccc(-c2ccccc2)cc1 here?
A: 70.2% (inactive)

Q: Which growth does the source give for FC(F)(F)c1cn(CC2CNC2)c2ncnc(Cl)c12 here?
A: 92.2% (inactive)

Q: O[C@@H]1CCO[C@H](c2ccc3ccccc3c2)C1 was tested. Which growth did it give?
A: 100% (inactive)

Q: For CCc1ccc(C2=C/C(=C/c3ccc(Cl)cc3)C(=O)N2CCc2ccc(S(N)(=O)=O)cc2)cc1, which growth is on record?
A: 6.46% (active)

Q: With NC(=O)C1=C[C@H]2[C@H]3C=C[C@@]2(O)C(=O)O[C@@H]3O1 as the compound, how does the growth read?
A: 47% (inactive)

Q: For COc1ccc(-c2nnc(SCC(=O)Nc3ccc(C(=O)/C=C/c4ccc(OC)c(OC)c4)cc3)o2)cc1, which growth is on record?
A: 87.1% (inactive)

Q: Which growth does the source give for CC1(C)N=C(N)N=C(N)N1c1ccc(OCC(=O)Nc2ccccc2)c(Cl)c1 here?
A: 17.6% (inactive)

Q: With CCCCNC(=O)Oc1ccc(/C(=C(/CC)Cc2ccccc2)c2ccc(OCCCN(C)C)cc2)cc1 as the compound, how does the growth read?
A: 15.4% (inactive)

Q: How did the growth turn out when COc1ccc(Cn2cc3c(c2-c2cc(OC)c(OC)c(OC)c2)CCc2c(CO)noc2-3)cc1 was run?
A: 8.14% (active)

Q: How did the growth turn out when COc1ccc(/C(Cl)=N/N=C(\Cl)c2cc(OC)c(OC)c(OC)c2)cc1OC(C)=O was run?
A: 79.2% (inactive)

Q: Oc1ccc(Cl)cc1Sc1cc(Cl)ccc1O was tested. Which growth did it give?
A: 102% (inactive)

Q: For Nc1nccc2c1ccn2-c1ccc(NC(=O)c2ccc(N3CCOCC3)c(C(F)(F)F)c2)cc1, which growth is on record?
A: -39.7% (active)

Q: How did the growth turn out when Fc1cccc(F)c1C#Cc1ccc2cccnc2c1 was run?
A: 69% (inactive)

Q: For Cc1nccc2c3ccc(OCc4cn(-c5ccc(Br)cc5)nn4)cc3n(CCCc3ccccc3)c12, which growth is on record?
A: 10.5% (inactive)

Q: Which growth does the source give for COc1cc(/C=C\c2cc(/C=C\c3ccc(O)c(OC)c3)n(C(=O)CNc3ccccc3OC)n2)ccc1O here?
A: 109% (inactive)

Q: Which growth does the source give for C=C1C(=O)O[C@H]2[C@H]1CC/C(COC(=O)c1cc(OC)c(OC)c(OC)c1)=C\CC[C@@]1(C)O[C@@H]21 here?
A: -80.2% (active)

Q: With Nn1c(CN2CCN(c3cc4c(cc3F)c(=O)c(C(=O)O)cn4C3CC3)CC2)n[nH]c1=S as the compound, how does the growth read?
A: 97.8% (inactive)

Q: Which growth does the source give for C=C1C(=O)O[C@H]2[C@H]1CC/C(COC(=O)c1cccc3ccccc13)=C\CC[C@@]1(C)O[C@@H]21 here?
A: -84.2% (active)

Q: Which growth does the source give for O=c1c2ccccc2sc2c(NCCCNCCO)nc3ccccc3c12 here?
A: -47.3% (active)

Q: With CC(=O)Cc1cccnc1 as the compound, how does the growth read?
A: 106% (inactive)

Q: For COc1ccc(/C=C2/C(=O)Nc3cc(Cl)c(-c4csc(N)n4)cc32)cc1, which growth is on record?
A: 27.9% (inactive)

Q: For O=C(CSc1nnc(-c2cc3c([nH]c4ccccc43)c(-c3cccc(O)c3)n2)n1-c1ccccc1)c1ccccc1, which growth is on record?
A: 64.9% (inactive)

Q: With NN=C(c1ccc(Cl)cc1)c1ccc(Cl)cc1 as the compound, how does the growth read?
A: 96.7% (inactive)

Q: For Nc1nc(=S)ss1, which growth is on record?
A: 105% (inactive)

Q: Which growth does the source give for COc1cc(/C=C/C(=O)N2CCC=CC2=O)cc(OC)c1OC here?
A: 23.2% (inactive)

Q: With COc1ccccc1N1CCN(CC(O)COc2c(Br)c(Br)c(Br)c3c2OC(C)(C)C3)CC1 (stereo not given) as the compound, how does the growth read?
A: 5.44% (active)

Q: Which growth does the source give for N#CC(C#N)=C(C#N)c1c[nH]c2ccccc12 here?
A: 80.4% (inactive)
